This is part of a sample that, as a whole, favours compounds with a hit. Of some 83,000 tested, about 20% had one in any assay.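 Method: cells in 96-well plates; compound added at one concentration; 48 h incubation; percent growth measured; values under 10 scored active.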 Values without a mark were called inactive. Calls of active or inactive are those of the source.

Some test systems named below: SK-MEL-2 melanoma; EKVX NSCLC; SN12C renal; UO-31 renal; TK-10 renal; ACHN renal; CAKI-1 renal; A498 renal; CCRF-CEM leukemia; MOLT-4 leukemia; SR leukemia; OVCAR-8 ovarian; OVCAR-5 ovarian; OVCAR-4 ovarian; SK-OV-3 ovarian; IGROV1 ovarian; OVCAR-3 ovarian; HS 578T breast; NCI/ADR-RES ovarian.
Common to all, as to assay: NCI-60 one-dose screen, 48 h (100 = growth as untreated, 0 = no growth, -100 = all killed)
Common to all, as to conditions: 10 µM unless noted

`CC(C)C(=O)Nc1ccc(-c2nc(-c3cccc(OCCN4CCOCC4)c3)c(-c3ccnc(Br)c3)[nH]2)cc1`: the growth is 36.2% in the assay with SK-MEL-2 melanoma; 77.2% in the assay on EKVX NSCLC; 70.5% in the assay with SN12C renal; 12.4% in the assay with UO-31 renal; 85.3% in the assay on TK-10 renal; 58.7% with ACHN renal. The growth in the assay on CAKI-1 renal is 44%; with A498 renal it was 54.7%; in the assay with CCRF-CEM leukemia, 29%; in the assay with MOLT-4 leukemia, 10.6%; in the assay on SR leukemia, -3.9% (active); in the assay with OVCAR-8 ovarian, 51.8%. In addition, the growth is 75.2% in the assay with OVCAR-5 ovarian; 60% with OVCAR-4 ovarian; 73.6% with SK-OV-3 ovarian; 68.7% with IGROV1 ovarian; 63.3% in the assay with OVCAR-3 ovarian; -26% (active) with HS 578T breast. For the same compound, the growth with NCI/ADR-RES ovarian is 91.7%.

In the case of `CCN(CC)CCNc1nc2ccccc2c2c(=O)c3cc(Cl)ccc3sc12`, the growth with SK-MEL-2 melanoma was 89%; in the assay on EKVX NSCLC, 74.9%; in the assay on SN12C renal it was 66.7%; with UO-31 renal, 43.7%; with TK-10 renal, 80.1%; in the assay on ACHN renal, 47.6%. Moreover, the growth in the assay with CAKI-1 renal is 22.6%; in the assay on A498 renal, -7.91% (active); in the assay on CCRF-CEM leukemia, 7.05% (active); with MOLT-4 leukemia, 25.1%; with SR leukemia, -2.52% (active); in the assay with OVCAR-8 ovarian, 64.4%. In addition, the growth in the assay with OVCAR-5 ovarian is 81.6%; in the assay on OVCAR-4 ovarian it was 46.5%; in the assay on SK-OV-3 ovarian it was 54%; in the assay on IGROV1 ovarian, 56.1%; in the assay with OVCAR-3 ovarian it was 51.3%; with HS 578T breast, 67.6%. Besides, the growth in the assay on NCI/ADR-RES ovarian was 27.1%.

Regarding `Cc1cccc(NC2=C(Cl)C(=O)c3nc(C)ccc3C2=O)c1`, the growth with SK-MEL-2 melanoma was -9.34% (active); in the assay on EKVX NSCLC, 75.7%; with SN12C renal it was -71.2% (active); with UO-31 renal, -93.3% (active); with TK-10 renal, 123%; with ACHN renal, -98.3% (active). In addition, the growth with CAKI-1 renal is -33.1% (active); in the assay with A498 renal, 42.1%; in the assay on CCRF-CEM leukemia it was 3.19% (active); in the assay with MOLT-4 leukemia, -22.1% (active); in the assay with SR leukemia it was 1.13% (active); in the assay with OVCAR-8 ovarian, 6.03% (active). For the same compound, the growth is -43% (active) in the assay on OVCAR-5 ovarian; -97.5% (active) with OVCAR-4 ovarian; 74.5% with SK-OV-3 ovarian; -54.1% (active) in the assay on IGROV1 ovarian; -31.8% (active) in the assay on OVCAR-3 ovarian; -16.5% (active) with HS 578T breast. Besides, the growth in the assay on NCI/ADR-RES ovarian is 13.8%.

As to `COC(=O)Nc1ccc(-c2nc(-c3cccc(OC)c3)c(-c3ccnc(Br)c3)[nH]2)cc1`, the growth in the assay on SK-MEL-2 melanoma was 72.1%; in the assay on EKVX NSCLC it was 55.5%; with SN12C renal it was 67%; with UO-31 renal, 38.6%; in the assay with TK-10 renal, 77.9%; in the assay on ACHN renal, 53.4%. Further, the growth with CAKI-1 renal is 52%; in the assay on A498 renal, 48.4%; with CCRF-CEM leukemia, 34.9%; in the assay with MOLT-4 leukemia, 30.9%; with SR leukemia, 3.64% (active); in the assay with OVCAR-8 ovarian, 48%. For the same compound, the growth in the assay on OVCAR-5 ovarian is 85.6%; in the assay on OVCAR-4 ovarian, 51.5%; in the assay with SK-OV-3 ovarian, 88.1%; in the assay on IGROV1 ovarian, 72.5%; in the assay on OVCAR-3 ovarian, 70.2%; with HS 578T breast, 33.4%. In addition, the growth in the assay on NCI/ADR-RES ovarian was 45.2%.

As for `CN(C)CCS(=O)(=O)Nc1cc(-c2ccc3ncc(C#N)c(Nc4ccc(F)c(Cl)c4)c3c2)cnc1Cl`, the growth was -40.4% (active) with SK-MEL-2 melanoma; -43.5% (active) with EKVX NSCLC; 0.75% (active) in the assay with SN12C renal; -55.5% (active) with UO-31 renal; -35.5% (active) in the assay on TK-10 renal; 8.58% (active) in the assay with ACHN renal. For the same compound, the growth with CAKI-1 renal was -42.3% (active); in the assay with A498 renal, -49.9% (active); in the assay with CCRF-CEM leukemia, 1.06% (active); in the assay with MOLT-4 leukemia, -25.9% (active); in the assay with SR leukemia, -12.5% (active); in the assay on OVCAR-8 ovarian, -10.8% (active). Further, the growth in the assay on OVCAR-5 ovarian was -43.8% (active); in the assay with OVCAR-4 ovarian, -5.26% (active); in the assay with SK-OV-3 ovarian, -35.1% (active); in the assay on IGROV1 ovarian, -43.3% (active); with OVCAR-3 ovarian it was -59.8% (active); in the assay on HS 578T breast it was -10.5% (active). For the same compound, in the assay with NCI/ADR-RES ovarian, the growth was 63.7%.

`CCC(=O)Nc1ccc(-c2nc(-c3cccc(OC)c3)c(-c3ccnc(Br)c3)[nH]2)cc1`: the growth in the assay with SK-MEL-2 melanoma is 70.2%; in the assay with EKVX NSCLC, 64.6%; with SN12C renal, 68.3%; in the assay on UO-31 renal it was 53.9%; in the assay on TK-10 renal, 90.4%; in the assay with ACHN renal, 60.3%. The growth in the assay on CAKI-1 renal is 57.1%; with A498 renal, 50.5%; with CCRF-CEM leukemia, 37.1%; in the assay with MOLT-4 leukemia, 44.6%; in the assay with SR leukemia, 25.3%; with OVCAR-8 ovarian, 58.2%. For the same compound, the growth is 87% in the assay with OVCAR-5 ovarian; 46.8% in the assay with OVCAR-4 ovarian; 101% in the assay on SK-OV-3 ovarian; 81% in the assay on IGROV1 ovarian; 65.4% with OVCAR-3 ovarian; 39.2% in the assay on HS 578T breast. For the same compound, in the assay with NCI/ADR-RES ovarian, the growth is 67.9%.

As for `CCN(CC)CCNC(=O)c1cn2ncnc(Oc3ccc(NC(=O)Nc4ccc(Cl)c(C(F)(F)F)c4)cc3)c2c1C`, the growth in the assay on SK-MEL-2 melanoma was -51.7% (active); in the assay with EKVX NSCLC it was -47.7% (active); with SN12C renal, -92.5% (active); in the assay with UO-31 renal, -92% (active); with TK-10 renal, -66% (active); with ACHN renal, -55.2% (active). Besides, the growth in the assay on CAKI-1 renal is -58.9% (active); in the assay on A498 renal, -6.51% (active); in the assay with CCRF-CEM leukemia, -8.36% (active); in the assay with MOLT-4 leukemia it was -45% (active); in the assay with SR leukemia, -56.4% (active); with OVCAR-8 ovarian, -42.5% (active). Besides, the growth in the assay with OVCAR-5 ovarian is -62.7% (active); in the assay with OVCAR-4 ovarian, -8.97% (active); in the assay on SK-OV-3 ovarian, -85.9% (active); with IGROV1 ovarian, -53.1% (active); in the assay on OVCAR-3 ovarian, -70.9% (active); with HS 578T breast, -44.4% (active). Besides, the growth in the assay on NCI/ADR-RES ovarian was 61%.

For `CCCCOc1nc2ccc(OC)cc2cc1-c1cc(-c2ccc(Cl)cc2)nc(-c2ccc(Cl)cc2)c1`, the growth was 103% with SK-MEL-2 melanoma; 98.2% with EKVX NSCLC; 101% with SN12C renal; 90% with UO-31 renal; 104% in the assay with TK-10 renal; 96.3% in the assay on ACHN renal. For the same compound, the growth is 104% with CAKI-1 renal; 83.5% in the assay on A498 renal; 103% with CCRF-CEM leukemia; 113% in the assay on MOLT-4 leukemia; 107% in the assay with SR leukemia; 104% in the assay on OVCAR-8 ovarian. The growth in the assay with OVCAR-5 ovarian was 98.7%; in the assay with OVCAR-4 ovarian, 99.5%; in the assay on SK-OV-3 ovarian, 108%; in the assay with IGROV1 ovarian, 105%; in the assay with OVCAR-3 ovarian it was 112%; in the assay on HS 578T breast, 100%. Besides, the growth in the assay with NCI/ADR-RES ovarian is 105%.
